Shown are actives, neighbours in structure and some others; about 12% of the full set was active somewhere.
Sm TGR inh: inhibitors of Schistosoma mansoni thioredoxin glutathione reductase. Potency, µM (series often up to 114 µM), for inactives: top-dose activity change, negative = inhibition, hits mostly inhibitors. purified TGR, DTNB reduction, TNB absorbance 405 nm. Q962Y6. 360,000 tested, 3% active; active = well fitted inhibition curve with a large enough effect; inconclusive = small, poorly fitted or top-dose-only effect; inactive = no such curve, though single readings can be large or run the other way; also: potency is read from the fitted curve at half-maximal effect; % is scaled to controls: 0 for no effect and ±100 for the full control effect; nearly all actives have a fitted effect of over 60% in size
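First, TGR (20 nM dispensed) and NADPH were mixed with compound. Second, a 15 min room-temperature incubation followed. Third, further NADPH and then DTNB were added to start the reaction. Finally, TNB absorbance was monitored kinetically.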
Cycloheximide cs: affects cycloheximide protein synthesis inhibition readout, counter-screen; AID 2314; cell reporter, cycloheximide protein synthesis inhibition counterscreen; max response, %; 300,000 tested, 12% active; in the data active = max response mostly above about 13%, no sharp cut-off; inactive = mostly below about 14%; also: read at 38.3 µM for the half of the compounds with a filed dose; 0% is about no effect
FMDV inh: antivirals against foot and mouth disease virus | FMDV antiviral cell-based qHTS | Potency, µM (series often up to 57.9 µM), for inactives: at the highest dose activity change, negative = inhibition, most hits filed as inhibitors | 410,000 tested, 1.2% active | AID 1159524; calls by dose curve; tested in HEK293T cells; also: read-out not given here; potency is read from the fitted curve at half-maximal effect; % is scaled to controls: 0 for no effect and ±100 for the full control effect; nearly all actives have a fitted effect of over 45% in size
Shiga inhibitor: blocks Shiga toxin action in Vero cells. Vero cells, Shiga toxin protein synthesis inhibition reporter. AID 2315. 290,000 tested, 9.2% active. inhibition, % at 38.7 µM; in the data active = inhibition mostly above about 28%, no sharp cut-off; inactive = mostly below about 43%; also: 0% is about no effect
The depositor's hits bear a star; u = inconclusive; x = no result shown.

SMILES | Sm TGR inh | Cycloheximide cs | FMDV inh | Shiga inhibitor
CC(=O)Nc1ccc2c(c1)C(=Nc1ccccc1)c1ccccc1-2 | x | x | 8.0% | x
Cc1cc(-c2ccccc2)cc(-c2ccccc2)[n+]1CCc1ccccc1 | -4.7% | x | 20µM* | x
Cc1ccc(NC(=O)Cn2nnc(C(=O)NCc3ccc4c(c3)OCO4)c2N)cc1Cl | 4.9% | x | 1.6% | x
Cc1nc([N+](=O)[O-])c(Br)n1CC(=O)c1ccccc1 | 3.98µM* | 10.2 | u | -15.8
O=C(Nc1nc(-c2ccc(Br)cc2)ns1)c1ccc(F)cc1 | -3.0% | x | -28.4% | x
c1ccc(-c2noc(CN3CCN(c4ccccc4)CC3)n2)cc1 | 0.0% | -2.4 | -8.9% | -4.8
CCc1ccc(CNC(=O)c2ccc(NC(=O)N3CC(C)Sc4ccccc43)cc2)cc1 (stereo not drawn) | 2.2% | x | -10.3% | x
CNc1ccc(Br)cc(C(=O)/C=C/c2ccc(OC)cc2OC)c1=O | u | 64.9* | u | 79.6*
COc1cc2c(cc1OC)C1=C(C#N)CN(CC(=O)O)CN1CC2 | 35.5µM* | -1.9 | 1.9% | -3.0
O=C(c1cc(-c2ccc(Cl)cc2)on1)N1CCCC1 | 2.3% | 37.3* | -15.0% | 89.8*
CC(C)(C)c1ccc(C(=O)c2c[nH]c(C(=O)NCCCn3ccnc3)c2)cc1 | 6.4% | 0.5 | 0.0% | 2.4
Cc1ccc(S(=O)(=O)c2cnc(SCC(=O)Nc3ccc4c(c3)OCCO4)[nH]c2=O)cc1 | 5.3% | x | -9.9% | x
CN(C)c1ccc(C(=O)Nc2c(C(=O)NC(C)(C)C)oc3ccccc23)cc1 | 9.5% | x | -18.2% | x
Cc1ccc(C(=O)CCC2CCCCC2=O)cc1 (stereo not drawn) | 6.2% | 33.1* | 55.7% | 101.5*
COc1ccc(-n2cnc3cc(C(=O)N4CCOCC4)ccc32)cc1 | -9.4% | 55.7* | 25.3% | 45.3*
O=S(=O)(c1ccc(F)cc1)N1CCC(Oc2cccc(C(F)(F)F)c2)CC1 | -2.2% | x | u | x
COc1ccc(Nc2oc(COc3ccc(C)cc3)nc2C#N)cc1 | 1.7% | 16.3 | -28.8% | 41.1*
N#CCCn1cc(C=C2C(=O)NC(=O)NC2=O)c(-c2ccccc2)n1 | -12.7% | -3.9 | 1.6% | 15.4
O=C1/C(=C\c2ccc(Br)o2)Cc2ccccc21 | -24.4% | 72.7* | 73.4% | 52.8*
Clc1ccc(-n2c(Cc3ccccc3)nnc2SCc2nc(-c3cccs3)no2)cc1 | 1.7% | x | -18.5% | x
COCCCNc1ncnc2c1c(-c1ccccc1)cn2-c1ccc(C)c(Cl)c1 | 1.3% | x | u | x
O=C(O)CCCC(=O)Nc1cccc(-c2nc3ccccc3[nH]2)c1 | 4.6% | -3.4 | 16.6% | -13.6
Cc1ccc(-c2noc(-c3nnn(CC(=O)Nc4cc(C)cc(C)c4)c3N)n2)cc1 | -9.6% | x | -7.8% | x
Cc1oc(-c2ccc(F)cc2)nc1CN(Cc1ccccn1)CC1CCCO1 (stereo not drawn) | 39.8µM* | -3.3 | -26.9% | -7.8
Cc1ccc(Cl)cc1N1CCN(C(=O)Cn2ncc3c([nH]c4ccccc43)c2=O)CC1 | 1.6% | x | 1.8% | x
SMILES | Sm TGR inh | Cycloheximide cs | FMDV inh | Shiga inhibitor
CC(C)N1CCC1(C)C(=O)Nc1cccc2ccccc12 (stereo not drawn) | x | x | 22.4µM* | x
COC(=O)c1c(C)[nH]c(C(C)=O)c1C | 3.9% | -4.9 | -18.2% | -12.0
CCOC(=O)c1ccc2[nH]c3c(c2c1)CCCC3 | -3.3% | 51.0* | 65.7% | 86.8*
Cc1ccc(S(=O)(=O)Cn2nnnc2C(C(C)C)N2CCN(C(=O)c3ccco3)CC2)cc1 (stereo not drawn) | x | x | 18.6% | x
CC(C)(C)c1ccc(-c2noc(CCC(=O)NCC3CCCO3)n2)cc1 (stereo not drawn) | -16.1% | 43.2* | -20.6% | 55.1
Cc1csc(NC(=O)c2ccc(COc3ccccc3)o2)n1 | -16.3% | 48.8* | -10.1% | 89.6*
Cc1ccc(C(=O)CCS(=O)(=O)c2ccc(Cl)cc2)cc1 | 0.355µM* | 0.8 | -9.8% | 18.7
Cc1ccc(-c2cc3nc(C)cc(NCc4ccco4)n3n2)cc1 | -32.6% | 54.5* | 64.7% | 58.9*
CC(=O)Nc1ccc(NC(=O)C2CCCCC2C(=O)O)cc1 (stereo not drawn) | 1.4% | 8.1 | -23.1% | 14.2
COc1ccc(OC)c(NC(=O)CCc2nc(-c3ccc(C)cc3)no2)c1 | -2.6% | x | -20.5% | x
Cn1c(=O)c2c(-c3ccc(Br)cc3)n(Cc3ccc(F)cc3)cc2n(C)c1=O | -2.3% | x | u | x
CCN1C(=O)[C@@H]2[C@@H](c3ccc(-c4ccc(F)cc4)c(OC)c3)N3CCCC[C@@]3(C(=O)OC)[C@@H]2C1=O | 28.2µM* | x | -15.4% | x
Nc1c(C(=O)Nc2cccc(F)c2)c2ccccn2c1C(=O)c1ccccc1 | 1.0% | x | -13.5% | x
Cc1nn(C)cc1/C=N/NC(=O)c1ccco1 | 0.0% | 38.2* | 28.3% | 82.4*

From PubChem
